# Screening results from PubChem.
# FAS-TE inh = blocks the thioesterase domain of human fatty acid synthase; AID 602261; inhibition, % at 15 µM; 0.67% of 360,000 active; recombinant FAS-TE, OMFH fluorogenic substrate, fluorescence endpoint; P49327;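 active means compounds whose normalised, plate-corrected inhibition of enzyme fluorescence in the single-dose primary screen is 50% or more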;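 further: 0% = DMSO with enzyme and 100% = substrate without enzyme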
# Target sequence (P49327 whole entry, looked up, the tested form may be a part): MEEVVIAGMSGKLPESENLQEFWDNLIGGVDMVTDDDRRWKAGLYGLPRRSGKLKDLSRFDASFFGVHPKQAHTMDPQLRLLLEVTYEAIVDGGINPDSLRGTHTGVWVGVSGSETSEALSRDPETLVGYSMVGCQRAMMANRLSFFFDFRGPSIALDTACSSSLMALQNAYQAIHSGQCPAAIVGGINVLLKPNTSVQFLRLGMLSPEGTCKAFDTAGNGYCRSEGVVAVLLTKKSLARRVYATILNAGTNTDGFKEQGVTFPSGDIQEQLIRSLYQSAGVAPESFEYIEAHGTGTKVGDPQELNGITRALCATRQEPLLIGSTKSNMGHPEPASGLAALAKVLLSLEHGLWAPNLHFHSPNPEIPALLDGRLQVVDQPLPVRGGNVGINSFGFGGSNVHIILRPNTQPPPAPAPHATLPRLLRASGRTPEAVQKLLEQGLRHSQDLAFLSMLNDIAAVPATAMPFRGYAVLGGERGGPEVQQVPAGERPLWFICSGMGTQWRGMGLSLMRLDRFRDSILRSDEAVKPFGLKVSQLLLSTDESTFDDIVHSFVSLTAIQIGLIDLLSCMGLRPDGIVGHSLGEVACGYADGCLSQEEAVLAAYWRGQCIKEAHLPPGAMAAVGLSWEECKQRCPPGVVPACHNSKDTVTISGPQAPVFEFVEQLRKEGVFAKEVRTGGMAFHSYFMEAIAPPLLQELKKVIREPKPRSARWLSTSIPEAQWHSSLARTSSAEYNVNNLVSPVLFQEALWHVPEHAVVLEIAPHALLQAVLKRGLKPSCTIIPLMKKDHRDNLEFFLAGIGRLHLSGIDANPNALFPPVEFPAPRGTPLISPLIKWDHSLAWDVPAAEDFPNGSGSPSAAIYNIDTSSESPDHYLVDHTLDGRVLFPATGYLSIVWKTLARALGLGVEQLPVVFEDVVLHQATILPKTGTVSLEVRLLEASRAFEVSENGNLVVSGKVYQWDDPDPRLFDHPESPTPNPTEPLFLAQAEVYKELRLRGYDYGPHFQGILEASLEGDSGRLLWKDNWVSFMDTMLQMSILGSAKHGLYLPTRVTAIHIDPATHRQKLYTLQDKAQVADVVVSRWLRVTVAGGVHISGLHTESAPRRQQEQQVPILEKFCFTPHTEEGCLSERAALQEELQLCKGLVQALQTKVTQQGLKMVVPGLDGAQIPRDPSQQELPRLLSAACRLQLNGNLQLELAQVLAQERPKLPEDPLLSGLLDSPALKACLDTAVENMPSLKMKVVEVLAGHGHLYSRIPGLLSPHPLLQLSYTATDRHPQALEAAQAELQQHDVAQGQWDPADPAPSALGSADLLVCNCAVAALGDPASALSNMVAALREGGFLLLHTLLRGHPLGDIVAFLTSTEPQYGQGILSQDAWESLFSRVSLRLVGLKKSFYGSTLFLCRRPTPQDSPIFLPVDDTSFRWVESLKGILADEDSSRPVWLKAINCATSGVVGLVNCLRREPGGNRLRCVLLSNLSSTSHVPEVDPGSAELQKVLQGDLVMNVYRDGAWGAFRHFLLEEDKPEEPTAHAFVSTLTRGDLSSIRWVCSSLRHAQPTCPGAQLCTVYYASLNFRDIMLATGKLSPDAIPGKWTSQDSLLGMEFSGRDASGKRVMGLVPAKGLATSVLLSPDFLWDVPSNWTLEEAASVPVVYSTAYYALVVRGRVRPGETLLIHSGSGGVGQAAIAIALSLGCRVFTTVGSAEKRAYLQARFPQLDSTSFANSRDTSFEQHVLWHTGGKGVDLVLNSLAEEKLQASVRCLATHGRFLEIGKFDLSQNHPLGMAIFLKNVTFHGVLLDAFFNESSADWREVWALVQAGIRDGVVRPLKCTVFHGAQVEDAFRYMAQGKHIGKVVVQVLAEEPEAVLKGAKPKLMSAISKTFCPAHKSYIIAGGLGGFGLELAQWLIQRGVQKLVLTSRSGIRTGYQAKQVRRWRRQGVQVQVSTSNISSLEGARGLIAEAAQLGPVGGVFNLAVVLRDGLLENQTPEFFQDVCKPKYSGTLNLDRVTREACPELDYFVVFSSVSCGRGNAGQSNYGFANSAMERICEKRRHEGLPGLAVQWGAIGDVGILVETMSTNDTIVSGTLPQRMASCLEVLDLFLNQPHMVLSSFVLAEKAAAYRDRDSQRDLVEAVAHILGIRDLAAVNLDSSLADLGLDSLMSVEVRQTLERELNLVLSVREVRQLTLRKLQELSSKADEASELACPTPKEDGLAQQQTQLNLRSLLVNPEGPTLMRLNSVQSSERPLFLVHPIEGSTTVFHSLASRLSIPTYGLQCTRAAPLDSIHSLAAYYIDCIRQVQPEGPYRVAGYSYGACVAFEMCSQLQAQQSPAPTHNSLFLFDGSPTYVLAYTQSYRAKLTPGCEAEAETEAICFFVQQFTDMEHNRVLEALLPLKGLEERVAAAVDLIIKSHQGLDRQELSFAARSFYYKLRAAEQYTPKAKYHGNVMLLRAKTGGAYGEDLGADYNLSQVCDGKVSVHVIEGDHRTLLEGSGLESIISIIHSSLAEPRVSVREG
# Myeloid diff 2 = myeloid differentiation induction | calls only at 10 µM | 1% of 360,000 active | ER-HoxA9 myeloid progenitors, lysozyme-GFP differentiation, flow cytometry | AID 624256;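 active means normalized GFP-positive differentiation at or above the plate's own cutoff, the solvent-only control mean plus 3 SD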;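 further: cells exposed to compound for four days before flow analysis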
# NR3A LBD binder = modulates the human NR3A ligand-binding domain. NR3A LBD differential scanning fluorimetry, Tm shift; 0% = protein alone, 100% = glycine-bound protein. Tm shift relative to glycine control, % at 25 µM. 2.5% of 340,000 active. AID 1259313;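 active means melting temperature shift of at least 10% of the positive control shift, at one fixed dose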
# MPTP block = blocks calcium-induced mitochondrial swelling; inhibition, % at 10 µM; 1.4% of 360,000 active; isolated mouse mitochondria, Ca2+ swelling absorbance, 30 min; AID 602449;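 active means inhibition of 50% or more, scaled per plate between neutral and stimulator controls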;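 further: 0% = DMSO wells given calcium and 100% = 1 mM EGTA wells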
# rCAG binder = binds r(CAG) RNA repeats. 1.3% of 370,000 active. r(CAG) RNA repeat, TO-PRO-1 dye displacement fluorescence. AID 651821. inhibition, % at 3 µM;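 active means inhibition above the plate cutoff, the mean of all test compounds on that plate plus 3 SD, cut at about 35% in these data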;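 further: 0% = DMSO alone and 100% = 100 µM mitoxantrone as full dye displacement; higher means more dye released from RNA so lower well fluorescence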
# MPTP counter = membrane potential counter-screen of mitochondrial pore inhibitors; shares compounds with MPTP block; isolated mitochondria, Rhodamine 123 fluorescence; inhibition, % at 10 µM; 78% of 5,000 active; in the data active means inhibition above about 22%;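 further: 0% = DMSO vehicle and 100% = positive control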
# MPTP swell DR = MPTP inhibition, dose response swelling confirmation; 58% of 780 active; isolated mitochondria swelling, absorbance; shares compounds with MPTP block; IC50, µM; in the data active means IC50 below about 20 µM
# MPTP counter DR = counter-screen for mitochondrial permeability transition pore inhibitors, dose response. IC50, µM. isolated mitochondria counterscreen, fluorescence read-out. shares compounds with MPTP block. AID 651564. 49% of 780 active; in the data active means IC50 below about 80 µM
# Active calls of the source: *; i = inactive; ? = inconclusive; · = no result shown; + = active, no number. This is a sample that favours compounds with a hit; in the whole collection about 5.7% have one here.
SMILES,FAS-TE inh,Myeloid diff 2,NR3A LBD binder,MPTP block,rCAG binder,MPTP counter,others
O=C(Nc1ccc(Cl)cc1)c1ccc(-n2cccn2)c([N+](=O)[O-])c1,26.0,i,23.3*,72.9*,-1.6,66.4*,
Cc1nc2ccccc2cc1OCc1ccccc1,10.1,i,0.8,92.5*,-1.3,99.8*,
CC(=O)Nc1ccc(C(=O)Nc2cccc(S(=O)(=O)N(C)c3ccccc3)c2)cc1,0.1,i,-0.2,-1.1,7.9,·,
c1cc2c(cc1C1CCCCC1)c1c3n2CCCNC3CCC1 (stereo not drawn),-34.4,?,0.1,80.4*,9.8,-29.1,
CC(C)C(N)c1csc(NC(=O)Nc2ccccc2C(C)(C)C)n1 (stereo not drawn),-5.9,i,·,1.4,13.6,·,
Fc1ccc(NC(=S)Nc2cccnc2)cc1Cl,6.6,i,-0.7,101.0*,-1.2,91.7*,
O=[N+]([O-])c1cc(C(F)(F)F)cc([N+](=O)[O-])c1NCCNC(=S)Nc1cccc(F)c1,27.1,i,17.1*,90.4*,15.0,78.5*,
C=CCOC(=O)N1CCN(c2cccc(C(F)(F)F)c2)CC1,6.1,i,0.8,0.2,-4.0,·,
COc1ccccc1-n1c(C)nc2cc(C(=O)NCCN3CCOCC3)ccc21,-4.6,i,-2.2,0.7,-6.0,·,
Cc1ccc(OCCSCc2nnc(NC(=O)Nc3cccc(Cl)c3)s2)cc1,2.5,i,13.9*,93.2*,10.7,84.7*,
CCCCCOc1ccc(Br)cc1CSC(=N)N,-159.8,?,-4.4,68.2*,10.2,105.3*,
Cc1nc2ccccc2cc1OCc1ccc(Cl)cc1,23.6,i,-13.3,95.6*,0.1,104.0*,
c1cn2c(NC3CCCC3)c(-c3ccc(N4CCOCC4)cc3)nc2cn1,7.1,i,-2.9,2.3,3.8,·,
NC(=O)CC(NC(=O)c1ccccc1)c1ccc(N2CCc3ccccc3C2)c([N+](=O)[O-])c1 (stereo not drawn),-5.7,i,-16.3,0.9,10.5,·,
Fc1cc(NC(=S)NCc2ccc(CNC(=S)Nc3ccc(Cl)c(F)c3)cc2)ccc1Cl,6.4,i,94.2*,92.4*,6.6,73.1*,
Cc1ccc(/C=N/NC(=O)CC2N=C(Cc3ccccc3)NNC2=O)cc1 (stereo not drawn),-9.4,i,0.3,0.6,-0.8,·,
Fc1ccc(/C=N/NC(=S)Nc2ccc(Cl)cc2Cl)cc1,-0.5,i,-0.9,7.2,6.1,·,
Cc1cccc(CSC(Nc2ccc(F)cc2)=C(C#N)C#N)c1,12.0,i,5.9,97.0*,39.9*,93.2*,
O=C1NCCCC1C(=O)Nc1ccccc1C(F)(F)F (stereo not drawn),-8.4,i,-0.8,-1.9,-2.4,·,
C#CCNC(=O)C[C@H]1C[C@@]2(C(=O)OC)C(=C[C@H](COCc3ccccc3)O[C@@H]2C)N(Cc2ccc3c(c2)OCO3)C1=O,·,·,·,·,1.9,·,
COc1ccc2ccccc2c1/C=N/Nc1ccc(Cl)c(C(=O)O)c1,2.0,i,-28.6,1.7,18.2,·,
CCCN(C(=O)COC(=O)c1[nH]c(C)c(C(=O)OC)c1C)c1c(N)n(Cc2ccccc2)c(=O)[nH]c1=O,-1.2,i,-0.1,60.2*,1.3,-19.1,MPTP swell DR=>100;MPTP counter DR=>80
C[C@H](c1ccccc1)N1C[C@H](COCc2ccccc2)Oc2cc(N3CC[C@@H](O)C3)ccc2S1(=O)=O,18.5,i,·,-1.0,11.1,·,
COC(=O)c1cc(NC(=O)NC2CCCCN(Cc3ccc(Cl)cc3)C2=O)cc(C(=O)OC)c1 (stereo not drawn),·,·,·,·,7.8,·,
Cn1c(SC(C(=O)Nc2ccc(F)cc2)c2ccccc2)nc2ccccc21 (stereo not drawn),27.6,i,3.2,63.5*,4.5,65.7*,
Oc1cc(Cl)cc(Cl)c1Cl,-2.2,i,1.6,52.5*,1.5,80.1*,
CC(C)(C)NC(=O)NC(=O)COC(=O)c1cccc(NS(=O)(=O)c2ccc(F)c(F)c2)c1,3.7,i,-0.2,0.7,16.2,·,
CCOC(=O)[C@]12CCCC3=C1N(CCC3)C(=O)[C@@H](CC(=O)N1CCN(C(=O)C3CC3)CC1)C2,·,·,·,·,-1.8,·,
O=S(=O)(NC1c2cccc3cccc(c23)C1N1CCNCC1)c1ccc(Cl)cc1 (stereo not drawn),-12.1,i,-0.8,80.7*,3.6,-8.4,MPTP swell DR=3.25*;MPTP counter DR=>80
